Source: PubChem BioAssay (NCI)
About 83,000 compounds went through this panel and 20% of them were active in at least one assay; those are over-represented in the sample as a whole.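 Results are percent growth after 48 hours of single-concentration exposure. 100 means growth as in untreated cells, lower positive values show inhibition; negative values down to -100 show cell death.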 A number with no mark means an inactive call. Calls of active or inactive are those of the source. How the source made its calls: active means growth percent below 10; inactive means the rest.

The molecules below were run on HL-60(TB) leukemia (assay: NCI-60 one-dose screen, 48 h (100 = growth as untreated, 0 = no growth, -100 = all killed)). Details: 10 µM unless noted.
`CCCCCCCCCCCC1N=C(N)N=C(N)N1c1cccc(Br)c1` (stereo not given) was tested, and the growth was -53% (active). Molecule `COc1ccc(-c2nc(SC)nc(N3CCOCC3)c2C#N)cc1` has a growth of 94%. `COc1cc(OC)c2c(=O)c(O)c(-c3ccccc3)oc2c1` was tested, and the growth was 53.4%. For `CCOc1cccc2c(NC(C)CCCN(CC)CC)c(C)cnc12` (stereo not given), the growth was 105%. For `COc1ccc(CCl)c(C)c1OC`, the growth was 99%. `CCc1ccc(CCN2C(=O)c3ccccc3C2=O)nc1` showed a growth of 120%. With `COCCOc1ccc(-c2nc3ccc(-c4nc5ccc(N6CCN(C)CC6)cc5[nH]4)cc3[nH]2)cc1` the growth was 3.73% (active). `O=C(CSc1nnc(-c2ccc(Cl)cc2)o1)Nc1ccc(C(=O)/C=C/c2ccc(Cl)cc2)cc1` gave a growth of 84.4%. `O=C(/C=C\c1ccccc1)N1c2ccccc2CC1c1c[nH]c2ccccc12` (stereo not given) showed a growth of 73.5%. For `Cc1cc(N2CCOCC2)nc(N[C@@H]2CCC[C@H](Nc3ccnc4cc(Cl)ccc34)C2)n1`, the growth was -69.5% (active). For `COc1ccc(C(=S)N2CCN(c3ccccc3Cl)CC2)cc1OC`, the growth was 118%. `[2H]C([2H])([2H])Oc1ccc(F)cc1/C=C/C(=O)/C=C(/C=C/c1cc(F)ccc1OC([2H])([2H])[2H])OB(F)F` was tested, and the growth was 30.1%. `CCCN(CCC)CC(O)COc1ccccc1C(=O)Nc1ccccc1` (stereo not given) showed a growth of 17.3%. `O=[N+]([O-])CC(c1ccccc1)c1c[nH]c2ccccc12` (stereo not given) was tested, and the growth was 7.86% (active). For `COc1cc(/C=C/c2cc(/C=C/c3ccc(O)c(OC)c3)n(C(=O)c3ccc(Cl)cc3)n2)ccc1O`, the growth was -12.4% (active).
